# Measured values: PubChem BioAssay AID463173 (ICCB-Longwood Screening Facility, Harvard Medical School, 2010)
# Among all 52,000 compounds or so, about 4,300 (8.3%) were called active. This excerpt belongs to a sample that is enriched for actives. A number with no mark means an inactive call. No stated cut-off is given here; in the data, active means survival mostly below about 52% (no sharp cut-off); inactive means mostly above about 56%.
# System: DeltatarO mutant
# Assay: growth inhibition of S. aureus wild type versus tarO mutant, primary screen, teichoic acid synthesis inhibitors, RN4220, OD600 (AID 463173)
# Conditions: OD600, 18 h, hits give low values, screened at 18.75 µg/mL (by protocol)
row,Structure (SMILES),survival
1,CCCNC(=O)C1CCC(Cn2c(=O)c3sccc3n(CC(=O)N3CCCC3)c2=O)CC1 (stereo unspecified),67%
2,CC(C)COc1ccc(C(=O)N(Cc2ccc(N(C)C)cc2)Cc2ccco2)cc1,71%
3,CCc1ccc(OCC(=O)N(Cc2ccc(C)o2)C2CCS(=O)(=O)C2)cc1 (stereo unspecified),110%
4,CCCCN(CC)CCCNC(=O)c1nn(-c2ccc(OC)cc2)c(=O)c2c1c1ccccc1n2C,123%
5,Fc1ccc(NCc2nnc3n2CCCCC3)cc1Cl,102%
6,Cc1cc(C)cc(Oc2nc3ccccn3c(=O)c2/C=C(\C#N)c2nc3ccccc3s2)c1,60%
7,COCCNC(=O)Cn1c(=O)n(-c2ccc(C)c(C)c2)c(=O)c2c3c(sc21)CCCCC3,86%
8,Cc1cc(NC(=O)c2ccc(NC(=O)CCS(=O)(=O)c3cccs3)cc2)ccc1Br,35% (active)
9,Cc1ccc(NC(=O)c2nc(S(=O)(=O)Cc3ccc(F)cc3)ncc2Cl)cc1C,84%
10,Cc1ccc2nc(NC(=O)CSc3nccn3Cc3ccc(F)cc3)sc2c1,99%
11,Cc1cc(NC(=O)c2ccc(NC(=O)C(C)C)cc2)no1,72% (active)
12,CC(C)(C)C1CCc2nc(NC(=O)c3cccc(Cl)c3)sc2C1 (stereo unspecified),3% (active)
13,CCOC(=O)c1ccc(NC(=O)C(C)N(c2ccc(OCC)cc2)S(C)(=O)=O)cc1 (stereo unspecified),62%
14,CC(C)(C)c1ccc(C(=O)N(Cc2ccc(F)cc2)Cc2ccco2)cc1,55%
15,COc1ccc(NC(=O)C(Cc2ccccc2)n2cccc2)c(OC)c1 (stereo unspecified),67%
16,CCc1ccc2[nH]c(=O)c(C(c3nnnn3C(C)(C)C)N3CCc4ccccc43)cc2c1 (stereo unspecified),96%
17,CC(=O)Nc1cc(C(=O)NCc2ccc(F)cc2)ccc1Sc1ccc(C)cc1,94%
18,CCc1ccc(NC(=O)CSc2nc3nccnc3c(=O)n2CCc2c[nH]c3ccccc23)cc1,88%
19,O=C(CSc1oc(-c2ccccc2)nc1S(=O)(=O)c1ccccc1)c1ccccc1,148%

row,Structure (SMILES),survival
1,Cc1ccc(CSCC(=O)N2CCN(c3ccc(F)cc3)CC2)cc1,70%
2,COc1ccc(C)cc1S(=O)(=O)Nc1cccc(-c2ccc(N3CCC(C)CC3)nn2)c1,-2% (active)
3,COc1ccc(NC(=O)c2ccc(-c3cccc(Cl)c3C)o2)cc1,16% (active)
4,COc1cc(NS(=O)(=O)c2ccc(NC(=O)c3ccc(Cl)cc3Cl)cc2)nc(OC)n1,98%
5,Cc1ccc(C)c(CSc2nc3ncccc3[nH]2)c1,73%
6,O=C(CCC(=O)N1CC2CCCN2c2ccccc21)NCc1ccccc1 (stereo unspecified),74%
7,O=C(Cn1c(=O)c2cc(Cl)ccc2n2nncc12)Nc1ccccc1,75%
8,CCOc1ccc(-n2c(SCC(=O)N3CCOCC3)nc3c([nH]c4ccccc43)c2=O)cc1,0% (active)
9,Cc1c(C(=O)NCc2ccccc2)sc2nc3n(c(=O)c12)CCCCC3,56%
10,CCOC(=O)c1cc2c(=O)n3ccccc3nc2n(CC2CCCO2)c1=NC(=O)c1ccccc1Br (stereo unspecified),47% (active)
11,Cc1ccc(-n2c(SCC(=O)Nc3cccc(C)c3)nc3c(oc4ccccc43)c2=O)cc1,99%
12,Cc1ccc2nc(SCC(=O)Nc3ccc(C#N)cc3)[nH]c2c1,64% (active)
13,O=C(COc1ccc(F)cc1)NCCc1nc2ccccc2[nH]1,57% (active)
14,O=C(CSc1nc2ccsc2c(=O)n1Cc1ccccc1Cl)NCc1ccc(Cl)cc1,101%
15,COc1ccccc1/C=C/c1nc2ccccc2n1C(C)C,8% (active)
16,CN(C)c1ccc(-c2nnc(SCC3CCCO3)n2C)cc1 (stereo unspecified),82%
17,Cc1ccc(-c2ccc(CCC(=O)O)n2-c2ccc(C(C)C)cc2)cc1,44%
18,CCn1c(=O)c2cc(C(=O)NCc3cc(OC)ccc3OC)sc2c2ccccc21,54% (active)
19,Cc1ccc(S(=O)(=O)Nc2cc3c(cc2N2CCOCC2)n(C)c(=O)n3C)cc1,90%

row,Structure (SMILES),survival
1,Cc1cccc(-c2nc3c4ccccc4nc(NCc4ccccc4Cl)n3n2)c1,138%
2,Cc1ccc(OCC(=O)Nc2ccc(S(=O)(=O)Nc3ncccn3)cc2)c(C(C)(C)C)c1,47% (active)
3,Oc1c(C(c2ccccc2)N2CCCC2)sc2nc(-c3ccco3)nn12 (stereo unspecified),0% (active)
4,COc1cc(NC(=O)Cn2cnc3sc(C)c(S(=O)(=O)N4CCC(C)CC4)c3c2=O)cc(OC)c1OC,111%
5,CCOc1ccccc1Nc1sc(C(=O)c2ccccc2)c(N)c1C(=O)Nc1ccccc1,102%
6,N#C/C(=C\c1cn(CC(=O)N2CCCC2)c2ccccc12)C(=O)NCc1ccc2c(c1)OCO2,66%
7,CCCN1CC=C2C(C#N)=C(N)C(C#N)(C#N)C(c3ccc(F)cc3F)C2C1 (stereo unspecified),77%
8,CCOC(=O)c1cc(NC(=O)c2ccc(C)cc2)c(=O)n2c1oc1ccccc12,52%
9,Cc1cccc(C(c2sc3nc(-c4ccco4)nn3c2O)N2CCN(c3ccccc3)CC2)c1 (stereo unspecified),76%
10,CCn1c(NCc2ccc(OC)c(OC)c2)nc2ccccc21,116%
11,OC(COc1ccc(Cl)cc1Cl)CN1CCCCC1 (stereo unspecified),70%
12,CN1CCN(Cc2nc(N)nc(Nc3ccccc3)n2)CC1,70%
13,CN1CCN(C(=O)C(=O)Nc2c3c(nn2-c2ccc(Cl)cc2)CSC3)CC1,72%
14,CN(C)c1ccc(/C=N/c2nc3ccccc3o2)cc1,85%
15,Cc1ccc(OCCCCn2nnc3sc4c(c3c2=O)CCC(C)C4)cc1 (stereo unspecified),56%
16,COc1ccc(CCC(=O)NCc2ccc3c(c2)CCN3C(=O)c2ccc(Cl)cc2)cc1,89%
17,CCN1C(C(=O)c2ccccc2)=C(OC(=O)COc2ccc(C)cc2)c2ccccc2S1(=O)=O,79%
18,Cc1ccc(CSc2oc(-c3cccs3)nc2S(=O)(=O)c2ccc(C)cc2)cc1,135%
